# Laboratory results reported in the supplement of paper PMC4466140.
# Legend:
# Test in all cases: SPOT peptide array binding signal intensity (averaged, normalized) (arbitrary units (background-subtracted, floor 0; scale differs between SH3 domains)); higher = stronger binding of the SH3 domain to the peptide
# CaNbp2 = target: CaNbp2
# Experimental: (§1)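 GST-tagged SH3 domains from S. cerevisiae (Sc), A. gossypii (Ag), C. albicans (Ca) and S. pombe (Sp) were incubated at 10 ug/ml overnight at 4 C on cellulose SPOT membranes carrying 292 synthetic 15-mer peptides mined from the S. cerevisiae proteome (cysteines replaced by serines). Binding was detected with anti-GST antibody, HRP secondary and chemiluminescence, quantified with Genespotter, and reported as normalized spot intensities averaged over biological replicates.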
# CaRvs167 = target: CaRvs167
# Experimental: as §1
# CaRvs167-3 = target: CaRvs167-3
# Experimental: as §1
# CaSho1 = target: CaSho1
# Experimental: as §1
# CaSla1-D1-D2 = target: CaSla1-D1-D2
# Experimental: as §1
# CaSla1-D3 = target: CaSla1-D3
# Experimental: as §1
# ScAbp1 = target: ScAbp1
# Experimental: as §1
# ScBbc1 = target: ScBbc1
# Experimental: as §1
# ScBem1-D1 = target: ScBem1-D1
# Experimental: as §1
# ScBzz1-D1 = target: ScBzz1-D1
# Experimental: as §1
# ScBzz1-D2 = target: ScBzz1-D2
# Experimental: as §1
# ScCyk3 = target: ScCyk3
# Experimental: as §1
# ScFus1 = target: ScFus1
# Experimental: as §1
# ScHof1 = target: ScHof1
# Experimental: as §1
# ScHse1 = target: ScHse1
# Experimental: as §1
# ScLsb1 = target: ScLsb1
# Experimental: as §1
# ScLsb2 = target: ScLsb2
# Experimental: as §1
# ScLsb3 = target: ScLsb3
# Experimental: as §1
# ScLsb4 = target: ScLsb4
# Experimental: as §1
# ScMyo3 = target: ScMyo3
# Experimental: as §1
# ScMyo5 = target: ScMyo5
# Experimental: as §1
# ScNbp2 = target: ScNbp2
# Experimental: as §1
# ScPex13 = target: ScPex13
# Experimental: as §1
# ScRvs167 = target: ScRvs167
# Experimental: as §1
# ScSho1 = target: ScSho1
# Experimental: as §1
# ScSla1-D1-D2 = target: ScSla1-D1-D2
# Experimental: as §1
# ScSla1-D3 = target: ScSla1-D3
# Experimental: as §1
# SpAbp1-D1 = target: SpAbp1-D1
# Experimental: as §1
# SpBbc1 = target: SpBbc1
# Experimental: as §1
# SpBzz1-D1 = target: SpBzz1-D1
# Experimental: as §1
# SpBzz1-D2 = target: SpBzz1-D2
# Experimental: as §1
# SpCyk3 = target: SpCyk3
# Experimental: as §1
# SpHof1 = target: SpHof1
# Experimental: as §1
# SpHof1-2 = target: SpHof1-2
# Experimental: as §1
# SpHof1-3 = target: SpHof1-3
# Experimental: as §1
# SpHse1 = target: SpHse1
# Experimental: as §1
# SpLsb1 = target: SpLsb1
# Experimental: as §1
# SpLsb4 = target: SpLsb4
# Experimental: as §1
# SpMyo1 = target: SpMyo1
# Experimental: as §1
# SpNbp2 = target: SpNbp2
# Experimental: as §1
# SpPex13 = target: SpPex13
# Experimental: as §1
# SpRvs167 = target: SpRvs167
# Experimental: as §1
# SpSla1-D1-D2 = target: SpSla1-D1-D2
# Experimental: as §1
# SpSla1-D3 = target: SpSla1-D3
# Experimental: as §1
# AgAbp1 = target: AgAbp1
# Experimental: as §1
# AgBbc1 = target: AgBbc1
# Experimental: as §1
# AgBem1-D1 = target: AgBem1-D1
# Experimental: as §1
# AgBzz1-D1 = target: AgBzz1-D1
# Experimental: as §1
# AgBzz1-D2 = target: AgBzz1-D2
# Experimental: as §1
# AgCyk3 = target: AgCyk3
# Experimental: as §1
# AgFus1 = target: AgFus1
# Experimental: as §1
# AgHof1 = target: AgHof1
# Experimental: as §1
# AgHse1 = target: AgHse1
# Experimental: as §1
# AgLsb1 = target: AgLsb1
# Experimental: as §1
# AgLsb4 = target: AgLsb4
# Experimental: as §1
# AgMyo5 = target: AgMyo5
# Experimental: as §1
# AgNbp2 = target: AgNbp2
# Experimental: as §1
# AgRvs167 = target: AgRvs167
# Experimental: as §1
# AgSho1 = target: AgSho1
# Experimental: as §1
# AgSla1-D1-D2 = target: AgSla1-D1-D2
# Experimental: as §1
# AgSla1-D3 = target: AgSla1-D3
# Experimental: as §1
# CaAbp1-D1 = target: CaAbp1-D1
# Experimental: as §1
# CaAbp1-D2 = target: CaAbp1-D2
# Experimental: as §1
# CaBbc1 = target: CaBbc1
# Experimental: as §1
# CaBem1-D1 = target: CaBem1-D1
# Experimental: as §1
# CaBzz1-D1 = target: CaBzz1-D1
# Experimental: as §1
# CaBzz1-D2 = target: CaBzz1-D2
# Experimental: as §1
# CaCyk3 = target: CaCyk3
# Experimental: as §1
# CaFus1 = target: CaFus1
# Experimental: as §1
# CaHof1 = target: CaHof1
# Experimental: as §1
# CaHse1 = target: CaHse1
# Experimental: as §1
# CaLsb1 = target: CaLsb1
# Experimental: as §1
# CaLsb4 = target: CaLsb4
# Experimental: as §1
# CaMyo5 = target: CaMyo5
# Experimental: as §1
binder,measurement,setting,value
VRTRRRPPPPPIPST,SPOT peptide array binding signal intensity,CaNbp2,610
same,SPOT peptide array binding signal intensity,CaRvs167,48.5
same,SPOT peptide array binding signal intensity,CaRvs167-3,2
same,SPOT peptide array binding signal intensity,CaSho1,25.5
same,SPOT peptide array binding signal intensity,CaSla1-D1-D2,2380
same,SPOT peptide array binding signal intensity,CaSla1-D3,296
same,SPOT peptide array binding signal intensity,ScAbp1,19
same,SPOT peptide array binding signal intensity,ScBbc1,358
same,SPOT peptide array binding signal intensity,ScBem1-D1,46
same,SPOT peptide array binding signal intensity,ScBzz1-D1,1430
same,SPOT peptide array binding signal intensity,ScBzz1-D2,210
same,SPOT peptide array binding signal intensity,ScCyk3,20.5
same,SPOT peptide array binding signal intensity,ScFus1,10
same,SPOT peptide array binding signal intensity,ScHof1,0.75
same,SPOT peptide array binding signal intensity,ScHse1,186
same,SPOT peptide array binding signal intensity,ScLsb1,96.8
same,SPOT peptide array binding signal intensity,ScLsb2,144
same,SPOT peptide array binding signal intensity,ScLsb3,584
same,SPOT peptide array binding signal intensity,ScLsb4,23.5
same,SPOT peptide array binding signal intensity,ScMyo3,851
same,SPOT peptide array binding signal intensity,ScMyo5,892
same,SPOT peptide array binding signal intensity,ScNbp2,1260
same,SPOT peptide array binding signal intensity,ScPex13,269
same,SPOT peptide array binding signal intensity,ScRvs167,624
same,SPOT peptide array binding signal intensity,ScSho1,141
same,SPOT peptide array binding signal intensity,ScSla1-D1-D2,3390
same,SPOT peptide array binding signal intensity,ScSla1-D3,488
same,SPOT peptide array binding signal intensity,SpAbp1-D1,13.5
same,SPOT peptide array binding signal intensity,SpBbc1,77.2
same,SPOT peptide array binding signal intensity,SpBzz1-D1,2830
same,SPOT peptide array binding signal intensity,SpBzz1-D2,430
same,SPOT peptide array binding signal intensity,SpCyk3,2
same,SPOT peptide array binding signal intensity,SpHof1,248
same,SPOT peptide array binding signal intensity,SpHof1-2,73
same,SPOT peptide array binding signal intensity,SpHof1-3,88.2
same,SPOT peptide array binding signal intensity,SpHse1,42.8
same,SPOT peptide array binding signal intensity,SpLsb1,63.5
same,SPOT peptide array binding signal intensity,SpLsb4,1370
same,SPOT peptide array binding signal intensity,SpMyo1,1460
same,SPOT peptide array binding signal intensity,SpNbp2,≤ 0
same,SPOT peptide array binding signal intensity,SpPex13,30
same,SPOT peptide array binding signal intensity,SpRvs167,265
same,SPOT peptide array binding signal intensity,SpSla1-D1-D2,520
same,SPOT peptide array binding signal intensity,SpSla1-D3,1
NILKRRPLKLEAPSK,SPOT peptide array binding signal intensity,AgAbp1,27.5
same,SPOT peptide array binding signal intensity,AgBbc1,0.25
same,SPOT peptide array binding signal intensity,AgBem1-D1,65
same,SPOT peptide array binding signal intensity,AgBzz1-D1,14
same,SPOT peptide array binding signal intensity,AgBzz1-D2,8
same,SPOT peptide array binding signal intensity,AgCyk3,≤ 0
same,SPOT peptide array binding signal intensity,AgFus1,77
same,SPOT peptide array binding signal intensity,AgHof1,1.25
same,SPOT peptide array binding signal intensity,AgHse1,1740
same,SPOT peptide array binding signal intensity,AgLsb1,0.5
same,SPOT peptide array binding signal intensity,AgLsb4,41
same,SPOT peptide array binding signal intensity,AgMyo5,≤ 0
same,SPOT peptide array binding signal intensity,AgNbp2,32
same,SPOT peptide array binding signal intensity,AgRvs167,4.5
same,SPOT peptide array binding signal intensity,AgSho1,≤ 0
same,SPOT peptide array binding signal intensity,AgSla1-D1-D2,7
same,SPOT peptide array binding signal intensity,AgSla1-D3,≤ 0
same,SPOT peptide array binding signal intensity,CaAbp1-D1,478
same,SPOT peptide array binding signal intensity,CaAbp1-D2,96
same,SPOT peptide array binding signal intensity,CaBbc1,1.25
same,SPOT peptide array binding signal intensity,CaBem1-D1,≤ 0
same,SPOT peptide array binding signal intensity,CaBzz1-D1,≤ 0
same,SPOT peptide array binding signal intensity,CaBzz1-D2,14
same,SPOT peptide array binding signal intensity,CaCyk3,8
same,SPOT peptide array binding signal intensity,CaFus1,534
same,SPOT peptide array binding signal intensity,CaHof1,0.25
same,SPOT peptide array binding signal intensity,CaHse1,27.5
same,SPOT peptide array binding signal intensity,CaLsb1,≤ 0
same,SPOT peptide array binding signal intensity,CaLsb4,≤ 0
same,SPOT peptide array binding signal intensity,CaMyo5,1.5
same,SPOT peptide array binding signal intensity,CaNbp2,284
same,SPOT peptide array binding signal intensity,CaRvs167,31.7
same,SPOT peptide array binding signal intensity,CaRvs167-3,24
same,SPOT peptide array binding signal intensity,CaSho1,93.5
same,SPOT peptide array binding signal intensity,CaSla1-D1-D2,10.5
same,SPOT peptide array binding signal intensity,CaSla1-D3,≤ 0
same,SPOT peptide array binding signal intensity,ScAbp1,296
same,SPOT peptide array binding signal intensity,ScBbc1,≤ 0
same,SPOT peptide array binding signal intensity,ScBem1-D1,10
same,SPOT peptide array binding signal intensity,ScBzz1-D1,12
same,SPOT peptide array binding signal intensity,ScBzz1-D2,≤ 0
same,SPOT peptide array binding signal intensity,ScCyk3,33
same,SPOT peptide array binding signal intensity,ScFus1,149
same,SPOT peptide array binding signal intensity,ScHof1,≤ 0
same,SPOT peptide array binding signal intensity,ScHse1,2660
same,SPOT peptide array binding signal intensity,ScLsb1,2.5
same,SPOT peptide array binding signal intensity,ScLsb2,1
same,SPOT peptide array binding signal intensity,ScLsb3,76
same,SPOT peptide array binding signal intensity,ScLsb4,2
same,SPOT peptide array binding signal intensity,ScMyo3,0.25
same,SPOT peptide array binding signal intensity,ScMyo5,≤ 0
same,SPOT peptide array binding signal intensity,ScNbp2,46
same,SPOT peptide array binding signal intensity,ScPex13,≤ 0
same,SPOT peptide array binding signal intensity,ScRvs167,2.5
same,SPOT peptide array binding signal intensity,ScSho1,368
same,SPOT peptide array binding signal intensity,ScSla1-D1-D2,39
same,SPOT peptide array binding signal intensity,ScSla1-D3,≤ 0
same,SPOT peptide array binding signal intensity,SpAbp1-D1,64.5
same,SPOT peptide array binding signal intensity,SpBbc1,0.75
same,SPOT peptide array binding signal intensity,SpBzz1-D1,64
same,SPOT peptide array binding signal intensity,SpBzz1-D2,≤ 0
same,SPOT peptide array binding signal intensity,SpCyk3,≤ 0
same,SPOT peptide array binding signal intensity,SpHof1,48.8
same,SPOT peptide array binding signal intensity,SpHof1-2,≤ 0
same,SPOT peptide array binding signal intensity,SpHof1-3,699
same,SPOT peptide array binding signal intensity,SpHse1,1400
same,SPOT peptide array binding signal intensity,SpLsb1,1
same,SPOT peptide array binding signal intensity,SpLsb4,3.5
same,SPOT peptide array binding signal intensity,SpMyo1,≤ 0
same,SPOT peptide array binding signal intensity,SpNbp2,58
same,SPOT peptide array binding signal intensity,SpPex13,≤ 0
same,SPOT peptide array binding signal intensity,SpRvs167,1.33
same,SPOT peptide array binding signal intensity,SpSla1-D1-D2,2
same,SPOT peptide array binding signal intensity,SpSla1-D3,≤ 0
